Test results published in PMC12136788.
Substitutions are numbered along the chain they refer to. Over roughly 5,800 sequences, “enrichment r” has its median near 0.54; the highest 2% begin near 16. The sample holds the highest values, similar sequences and a random draw of the others, so the mix is not that of the screen.

B1: chr1:162785649:162785750:+|3pUTR|ENSG00000162733|unk|FALSE|unique (ssRNA)
RNA: GGGAGUUCUACAGUCCGACGAUCUGAAUGUUGUUUUUUUGAAUGAACAUAAGAUAGAAACAAAAACUUCUCAUCCAGUUAACUAGAGUGAAUGUAGGGAGAAUUGUUUUGCUUGUAACAUGGAGAGUUUAUUUUCAAGUGAGGCAACAGAGGAUUGAGCAUCA
B2: chr15:77046258:77046342:-|3pUTR|ENSG00000140391|msi1_unk|FALSE|overlapping (ssRNA)
RNA: GGGAGUUCUACAGUCCGACGAUCAAAAAUAUUUACUGUAGUCCAAUAAGAUAGCAGCUGUACAAAAUGACUAAAAUAGAUUGUAGGAUCAUAUGGCGUAUAUCUUGGUUCAUCUUCAAAAUCAGAGACUGAGCUUUGAAACUACAACAGAGGAUUGAGCAUCA
B3: chr2:128192346:128192447:+|3pUTR|ENSG00000136731|msi1|FALSE|unique (ssRNA)
RNA: GGGAGUUCUACAGUCCGACGAUCAGAAAAUGAUGUUACCACUAAAAUAUUUUCUCCAAGAAGGCAUACUGUAACAGAAAAGAUAGGUAAGAUAUUUUUUUCCCAAGAAGUAAGAAUUGAUUGUGCUGAAUGUUCAAACUCUGGCAACAGAGGAUUGAGCAUCA
B4: chr16:3727831:3727932:-|CDS|ENSG00000005339|unk|FALSE|bound_elsewhere (ssRNA)
RNA: GGGAGUUCUACAGUCCGACGAUCCGUCUCACCCCAGACUGGUUCCCCCCACCCCGGACUCGCAGUCACCAUGGCCAGCUCCAUAGAUCAGGGACACUUGGGGAACCCCGAACAGAGUGCAAUGCUCCCCCAGCUGAACACCCCCAACAGAGGAUUGAGCAUCA
B5: chr16:30193532:30193793:-|CDS|ENSG00000169627|control|control|control (ssRNA)
RNA: GGGAGUUCUACAGUCCGACGAUCGCCUUAGUAAGGGCGGAAGUGAGUUUUCCAGCGGAAGUGGCUCCUGUAAGGCAGCAAGGUAGCGUGGCCGGCGCCCGAGCUGGGGUUGUGUCCCUGCUGGGCUGCCGUUCCAGCUGGACUCAACAGAGGAUUGAGCAUCA
B6: chrX:101412715:101412817:+|CDS|ENSG00000126945|unk|FALSE|unique (ssRNA)
RNA: GGGAGUUCUACAGUCCGACGAUCGGGUAUGGAGGCUAUGAUGACUAUGGUGGCUAUAAUGAUGGAUAUGGCUUUGGGUCUGAUAGAUUUGGAAGAGACCUCAAUUACUGUUUUUCAGGAAUGUCUGAUCAUAGAUACGGAGAUCAACAGAGGAUUGAGCAUCA
B7: chr11:28036422:28036524:-|CDS|ENSG00000121621|unk|FALSE|unique (ssRNA)
RNA: GGGAGUUCUACAGUCCGACGAUCCAGCUCAAUGAUUCUCUUAGCAAAGAACUUCAGCCUAUUGUAUAUACACCAGAAGACUGUAGAAAAGCUUUUCAAAAUCCGUCUACAGUAACCUUAAUGAAACCAUCAUCAUUUACUACACAACAGAGGAUUGAGCAUCA
B8: chr11:74334375:74334476:-|3pUTR|ENSG00000165434|msi1|FALSE|unique (ssRNA)
RNA: GGGAGUUCUACAGUCCGACGAUCUUUUUGUUUUAUUUUUAAAAUGUGUAAAACAUCUUUUGUUUUAUAUGCUUUUAAGAAUGUAGAUUGUAAUUUAGGAAAUGGCAUAUAUUCUGCAAAGUGGUAUAAUGUUGUAUAUAUGAACAACAGAGGAUUGAGCAUCA
B9: chr6:98868534:98874277:-|three_prime_utr|ENSG00000112234|control|control|control (ssRNA)
RNA: GGGAGUUCUACAGUCCGACGAUCAUUAAAAUUAAUGUGCUUUGUUGGGGUUUAAUUUUGGGAUUGGUUUUGGGUUUUGUUUUUAGUUGUUUUAAUGGUAAGAAUUAAGACAUUUGUAGAUUUUAAAGAAAAAUAUGAAAUUGUCAACAGAGGAUUGAGCAUCA
B10: chr5:132541444:132541810:-|three_prime_utr|ENSG00000113525|control|control|control (ssRNA)
RNA: GGGAGUUCUACAGUCCGACGAUCAAAUUGAUAUACUUUUUUCUUAUUUAACUUAACAUUCUGUAAAAUGUCUGUUAACUUAAUAGUAUUUAUGAAAUGGUUAAGAAUUUGGUAAAUUAGUAUUUAUUUAAUGUUAUGUUGUGUCAACAGAGGAUUGAGCAUCA
B11: chr9:83661418:83661519:-|3pUTR|ENSG00000135018|msi1|FALSE|unique (ssRNA)
RNA: GGGAGUUCUACAGUCCGACGAUCUAUAGUUGGGUGACCAGAUUUUGUCCUGCAUCUGUCCAGUUUAUUUGCUUUUUAAACAUUAGCCUAUGGUAGUAAUUUAUGUAGAAUAAAAGCAUUAAAAAGAAGCAAAUCAUUUGCACUCAACAGAGGAUUGAGCAUCA
B12: chr9:83661418:83661519:-|3pUTR|ENSG00000135018|msi1|total|mutant (ssRNA)
RNA: B11 RNA with U26C, A27C, U83C, A84C, U93C, A94C, U105C, A106C
B13: chr8:25429562:25429664:-|3pUTR|ENSG00000104756|unk|FALSE|unique (ssRNA)
RNA: GGGAGUUCUACAGUCCGACGAUCAGAAAAGCACUCAUUUAAUAGAUGUAGGGAAACUAGAUAUUGCUGCCUUUUGAAUGGGGUAGGGGGGUUUACCUGGUUUUAUGACCAGGCAUAGUAUCUAUUAUAUUUGCUUUUAAAUAGCAACAGAGGAUUGAGCAUCA
B14: chr20:54218986:54219149:+|CDS|ENSG00000101132|unk|FALSE|unique (ssRNA)
RNA: GGGAGUUCUACAGUCCGACGAUCAAAUUUGCAAGAAGAAAUUGACGCCUUAGAAUCCAGAGUGGAAUCAAUUCAGCGAGUGUUAGCAGAUUUGAAAGUUCAGUUGUAUGCAAAAUUCGGGAGCAACAUAAACCUUGAAGCUGACAACAGAGGAUUGAGCAUCA
B15: chr5:136988535:136988636:-|CDS|ENSG00000152377|msi1|total|mutant (ssRNA)
RNA: GGGAGUUCUACAGUCCGACGAUCGGAAAGCAUCAGGCUUGGUGGCAGCUGAGAUAUGCCUUUUGUUUGGCAGGGUUUGACACCCGCAUCCUGCCCAUCUGCAAGGACUCCCUGGGCUGGAUGUUCAACAAGUUGGACAUGAACCAACAGAGGAUUGAGCAUCA

Target: MSI1 full-length (mouse, UniProt Q61474 1-362)
Test: nsRBNS (natural sequence RNA bind-n-seq); RBNS binding buffer (assumed for nsRBNS): 25 mM Tris pH 7.5, 150 mM KCl, 3 mM MgCl2, 0.01% Triton X-100, 500 ug/ml BSA, 20 U/ml SUPERase-In, 4 C; UNK is unkempt and MSI1 is Musashi-1; names of the RNAs are library labels; protein concentration not given here; high values mean tight binding

Sequence of MSI1 full-length (Q61474 whole entry): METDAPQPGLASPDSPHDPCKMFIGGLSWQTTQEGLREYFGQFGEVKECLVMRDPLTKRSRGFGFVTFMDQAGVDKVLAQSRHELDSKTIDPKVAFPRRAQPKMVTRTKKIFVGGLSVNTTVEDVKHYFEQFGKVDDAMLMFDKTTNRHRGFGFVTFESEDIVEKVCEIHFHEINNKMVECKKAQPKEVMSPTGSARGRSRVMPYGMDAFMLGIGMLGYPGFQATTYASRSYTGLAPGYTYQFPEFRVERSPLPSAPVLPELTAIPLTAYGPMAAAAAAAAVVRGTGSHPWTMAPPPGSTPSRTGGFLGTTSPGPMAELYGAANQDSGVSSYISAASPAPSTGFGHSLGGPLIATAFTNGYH

| Binder | binding signal |
| --- | --- |
| B1 | 2.65 enrichment R |
| B2 | 9.31 enrichment R |
| B3 | 0.593 enrichment R |
| B4 | 0.562 enrichment R |
| B5 | 0.62 enrichment R |
| B6 | 0.771 enrichment R |
| B7 | 0.992 enrichment R |
| B8 | 3.15 enrichment R |
| B9 | 21.9 enrichment R |
| B10 | 2.88 enrichment R |
| B11 | 26.4 enrichment R |
| B12 | 0.203 enrichment R |
| B13 | 2.16 enrichment R |
| B14 | 0.378 enrichment R |
| B15 | 0.511 enrichment R |
